# Measured values: PubChem BioAssay (NCATS)
# Inconclusive results are not listed. A call without a number means that no potency is given here. The source made the active and inactive calls. Unless noted, the call rests on the fitted dose curve; in most records, active means well fitted curve in the direction sought with a large enough effect; inconclusive means small, poorly fitted or top-dose-only effect, or another doubt; inactive means no such curve, though single readings can be large; an effect the other way counts as inactive or inconclusive.
# Columns and labels:
# [1] = biological target: Cytochrome P450 3A4 (Homo sapiens) (UniProt P08684); test: qHTS Assay for Inhibitors and Substrates of Cytochrome P450 3A4 (AID 884); further: nearly all actives have a fitted effect of over 50% in size
# Sequence of Cytochrome P450 3A4 (Homo sapiens) (P08684 whole entry, looked up): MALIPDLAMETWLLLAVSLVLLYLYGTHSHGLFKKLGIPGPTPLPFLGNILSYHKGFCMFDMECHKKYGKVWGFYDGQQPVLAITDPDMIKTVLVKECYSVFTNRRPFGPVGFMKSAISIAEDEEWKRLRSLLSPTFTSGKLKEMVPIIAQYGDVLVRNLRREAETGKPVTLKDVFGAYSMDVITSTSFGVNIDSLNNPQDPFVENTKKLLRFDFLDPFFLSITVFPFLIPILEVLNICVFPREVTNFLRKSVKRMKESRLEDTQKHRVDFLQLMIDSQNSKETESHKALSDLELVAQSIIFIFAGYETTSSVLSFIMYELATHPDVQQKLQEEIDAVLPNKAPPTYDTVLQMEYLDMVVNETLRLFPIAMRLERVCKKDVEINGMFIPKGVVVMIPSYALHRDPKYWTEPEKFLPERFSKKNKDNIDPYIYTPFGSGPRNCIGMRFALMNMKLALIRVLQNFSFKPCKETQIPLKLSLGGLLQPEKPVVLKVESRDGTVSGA
# How it was run: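 20 nM human CYP3A4 with 25 uM Luciferin-PPXE (at KM) in 200 mM KPO4, preincubated 10 min with compound; NADPH regeneration started a 60 min RT reaction. Luciferin detected by luminescence, normalized to 57 uM ketoconazole as full inhibition.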
# [2] = Confirmation and Secondary Assay for Modulators of Hemoglobin Beta Chain Splicing at IVS2 654 locus (AID 910);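 further: per-well total GFP intensity by laser scanning cytometry after 2-day treatment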
# How it was run: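 HeLa cells stably carrying EGFP interrupted by mutant beta-globin IVS2-654 intron (CMV-driven) were treated with compound for 2 days at 37C; corrected splicing was scored as total peak GFP intensity per well (488 nm excitation, 500-520 nm emission).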
# [3] = Confirmation and Secondary Assay for Modulators of Hemoglobin Beta Chain Splicing at IVS2 705 locus (AID 930);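 further: HeLa cells stably expressing the EGFP-705 splicing reporter; GFP fluorescence per well restored by corrected splicing of the IVS2-705 intron in EGFP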
# How it was run: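 Splice-correction reporter: EGFP cDNA split by beta-globin intron 2 bearing the 705 mutation, stably in HeLa. Compound incubation 2 days, 37C; fluorescent objects 5-250 µm summed per well.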
# [4] = qHTS Assay for Lipid Storage Modulators (AID 1519; calls by dose curve); details: Drosophila S3 cells, BODIPY lipid droplet/cell ratio, laser cytometry, cells loaded with oleic acid; for activity change, negative = inhibition: at 57.5 µM (top of the series)
# How it was run: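 Cells seeded at 5,000 per well were treated with compounds over a concentration series and loaded with oleic acid (400 uM, as added). Lipid droplet fluorescence (488 nm excitation, 500-530 nm channel) was read by laser-scanning cytometry and normalized to 20 uM Triacsin C.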
# [5] = biological target: Ubiquitin carboxyl-terminal hydrolase 1 (Homo sapiens) (UniProt O94782); test: Inhibitors of USP1/UAF1: Pilot qHTS (AID 504865);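 further: rhodamine fluorescence freed from ubiquitin-rhodamine substrate followed over time; top concentration of the series differs between compounds; nearly all actives have a fitted effect of over 35% in size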
# Sequence of Ubiquitin carboxyl-terminal hydrolase 1 (Homo sapiens) (O94782 whole entry, looked up): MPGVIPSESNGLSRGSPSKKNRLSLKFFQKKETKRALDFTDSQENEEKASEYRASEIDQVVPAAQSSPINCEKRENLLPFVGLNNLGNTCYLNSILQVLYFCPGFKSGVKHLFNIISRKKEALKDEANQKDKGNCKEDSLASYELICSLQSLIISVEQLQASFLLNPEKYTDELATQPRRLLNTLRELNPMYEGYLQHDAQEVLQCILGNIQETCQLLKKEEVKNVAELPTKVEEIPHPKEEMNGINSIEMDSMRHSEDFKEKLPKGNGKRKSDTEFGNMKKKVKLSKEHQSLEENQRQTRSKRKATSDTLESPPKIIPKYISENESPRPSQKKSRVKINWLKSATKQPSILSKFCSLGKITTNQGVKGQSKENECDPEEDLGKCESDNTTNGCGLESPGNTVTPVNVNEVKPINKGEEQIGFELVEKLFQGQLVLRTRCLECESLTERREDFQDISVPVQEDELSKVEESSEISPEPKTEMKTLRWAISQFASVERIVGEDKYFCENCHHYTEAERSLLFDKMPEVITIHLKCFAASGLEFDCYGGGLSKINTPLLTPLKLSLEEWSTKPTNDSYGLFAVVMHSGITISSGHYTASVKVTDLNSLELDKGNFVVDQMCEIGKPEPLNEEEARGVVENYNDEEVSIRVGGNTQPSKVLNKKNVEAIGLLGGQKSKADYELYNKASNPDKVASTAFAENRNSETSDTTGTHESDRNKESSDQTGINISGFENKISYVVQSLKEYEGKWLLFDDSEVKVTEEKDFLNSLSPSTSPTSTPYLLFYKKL
# How it was run: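 USP1/UAF1 complex at 1 nM preincubated 15 min at room temperature with compound, then Ub-Rho substrate added at 150 nM final. Fluorescence (480/540 nm) read kinetically in 50 mM HEPES pH 7.8, 0.5 mM EDTA, 1 mM TCEP, 0.1 mg/ml BSA, 0.01% Tween-20.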
# [6] = measured here: cell count channel max response
# [7] = measured here: lipid channel max response
Compound,Potency [1],Potency [2],Potency [3],"activity change, negative = inhibition [4]","max response [4, 6] [%]","max response [4, 7] [%]",Potency [5]
COc1cc(OC)c2c(c1Cl)OC1(C2=O)C(O)=CC(=O)CC1C (configuration not stated),inactive,inactive,inactive,0.55% (inactive),-1.12,2.38,inactive
CC1CCC(C(C)C)[C@H](O)C1 (some centres not stated),inactive,inactive,inactive,8.01% (inactive),-2.41,-1.46,inactive
CCC(/C=C/C(C)C1CCC2C3CCC4=CC(=O)CC[C@@]4(C)C3CC[C@@]12C)C(C)C (some centres not stated),inactive,inactive,inactive,4.65% (inactive),11.9,16.6,inactive
O=C(O)C1CC(C2CCCCN2)CN2CCCCC12 (configuration not stated),inactive,inactive,inactive,2.57% (inactive),-1.28,1.78,inactive
O=C(Cc1ccccc1)NO,inactive,inactive,inactive,4.41% (inactive),2.32,5.58,inactive
CC1C(O)CC2C(C(=O)O)=CO[C@@H](O[C@H]3OC(CO)C(O)C(O)C3O)C21 (some centres not stated),inactive,inactive,inactive,4.54% (inactive),10.9,15.2,inactive
CC(=O)OC1CC[C@@]2(C)C3=CC(=O)[C@]4(C)C(CC5OC6(OCC(C)CC6Br)C(C)C54)C3CC[C@H]2C1 (some centres not stated),inactive,inactive,inactive,-8.55% (inactive),-17.7,-20.5,inactive
Nc1nc2c(nc(Br)n2C2CC(O)C(CO)O2)c(=O)[nH]1 (configuration not stated),inactive,inactive,inactive,3.88% (inactive),4.93,9.77,inactive
COc1ccc(C2CC(=O)c3c(O)cc(O[C@H]4OC(COC5OC(C)C(O)C(O)[C@@H]5O)C(O)C(O)C4O)cc3O2)cc1O (some centres not stated),inactive,inactive,inactive,-1.5% (inactive),1.58,-1.01,inactive
Nc1ncnc2c1[nH]c(=O)n2C1OC(CO)C(O)C1O (configuration not stated),inactive,inactive,inactive,-0.198% (inactive),11.6,24.7,inactive
CO[C@]1(NC(=O)C(C(=O)O)c2ccc(O)cc2)C(=O)N2C(C(=O)O)=C(CSc3nnnn3C)COC21 (some centres not stated),inactive,inactive,inactive,9.58% (inactive),18.1,35.5,inactive
COc1ccc(CCC(=O)c2c(O)cc(OC3OC(CO)C(O)C(O)C3O[C@@H]3OC(C)C(O)C(O)C3O)cc2O)cc1O (some centres not stated),inactive,inactive,inactive,7.07% (inactive),3.74,14.6,inactive
CC(=O)OCCC(C)CCC=C(C)C (configuration not stated),inactive,inactive,inactive,5.97% (inactive),4.67,12.4,inactive
COC(=O)C1=CO[C@@H](O[C@H]2OC(CO)C(O)C(O)C2O)C2C1CC(O)C2C (some centres not stated),inactive,inactive,inactive,6.73% (inactive),11.3,19.4,inactive
CC1CC[C@@]2(OC1)OC1CC3C4CC[C@H]5CC(O)CC[C@@]5(C)C4CC[C@]3(C)C1C2C (some centres not stated),inactive,inactive,inactive,2.03% (inactive),27.2,29.7,inactive
CC1CCC2(OC1)OC1CC3C4CCC5CC(O)CCC5(C)C4=CCC3(C)C1C2C (configuration not stated),inactive,inactive,inactive,-0.725% (inactive),2.89,3.25,inactive
Cn1nnnc1SCC1=C(C(=O)O)N2C(=O)C(NC(=O)C(OC=O)c3ccccc3)C2SC1 (configuration not stated),inactive,inactive,inactive,4.18% (inactive),15,24.5,inactive
CC1CCC2(C(=O)O)CCC3(C)C(=CCC4C3(C)CCC3[C@@]4(C)CC(O)C(O)[C@@]3(C)CO)C2C1C (some centres not stated),inactive,inactive,inactive,3.5% (inactive),22.9,33.5,inactive
CC(=O)OCC1OC(n2cnc3c(Cl)nc(Cl)nc32)C(OC(C)=O)C1OC(C)=O (configuration not stated),inactive,inactive,inactive,-4.18% (inactive),15.8,12.7,inactive
CC1(C)CC[C@]2(C)CC[C@@]3(C)C(=CCC4[C@@]5(C)CCC(O)C(C)(C)C5CC[C@@]43C)C2C1 (some centres not stated),inactive,inactive,inactive,3.54% (inactive),18,24.3,inactive
COC1[C@H](OC(N)=O)C(O)[C@H](Oc2ccc3c(O)c(NC(=O)c4ccc(O)c(CC=C(C)C)c4)c(=O)oc3c2C)OC1(C)C (some centres not stated),inactive,inactive,inactive,8.38% (inactive),13.2,25.2,inactive
